From PubChem BioAssay
Active and inactive are the calls of the source.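 Rule for the calls, unless noted: active = visually confirmed hit in the image check and inhibition above 20%; inconclusive = visually confirmed hit but inhibition not above 20%; inactive = no visual hit in the image check.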

Assay: inhibitors of TNFa-induced NFkB p65 translocation, primary screen, imaging, HUVEC, MLSMR starter and 10KST1 sets (AID 438;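 active = inhibition above 20% together with a positive visual image hit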;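 note: compound added about 3h40 before a 20 min TNFalpha stimulation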;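 for inhibition: signal is the nuclear over cytoplasmic p65 intensity ratio per well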)
Settings: HUVEC TNFa-induced p65 nuclear translocation; cell count: measured here: nuclei count (cytotoxicity indicator), at 2.08 µM; inhibition: at 2 µM, stronger effect = higher value, 0% TNFa-plus-vehicle, 100% no-TNFa wells
For `O=C(c1ccc(=O)oc1)N1CCN(c2ccc(F)cc2)CC1`, the inhibition was -4.5% (inactive) and the cell count was 328. For `CC(C)(C)C1=Nn2c(nnc2-c2ccco2)SC1`, the inhibition was -3.7% (inactive) and the cell count was 663. In the case of `COc1cc(OC)cc(C(=O)N2CCC(N3CCCCCC3)CC2)c1`, the inhibition was -26.6% (inactive) and the cell count was 372. With `COc1cc(=O)n2c(-c3ccccc3)csc2n1` the inhibition was 0% (inactive) and the cell count was 628. With `COc1ccccc1OCC(=O)Nc1ccc(S(=O)(=O)Nc2cc(C)nc(C)n2)cc1` the cell count was 571 and the inhibition was -6.6% (inactive). With `COCCCNC(=O)c1c(N)n(/N=C/c2cccs2)c2nc3ccccc3nc12` the inhibition was -11.1% (inactive) and the cell count was 342. For `CCOC(=O)CNS(=O)(=O)c1cc(-c2nn(C)c(=O)c3ccccc23)ccc1C`, the inhibition was -1.9% (inactive) and the cell count was 560. For `N#CC1=C(SCc2ccccc2)NC2=C(C(=O)CCC2)C1c1ccc2c(c1)OCO2` (stereo unspecified), the inhibition was -28.9% (inactive) and the cell count was 490. With `CCOC(=O)c1[nH]c2cc3c(cc2c1NC(=O)CN1CCc2ccccc2C1)OCO3` the cell count was 523 and the inhibition was 0.1% (inactive). For `CCOC(=O)c1ccc(NC(=O)CCC(CC)C(=O)O)cc1` (stereo unspecified), the cell count was 402 and the inhibition was -23.7% (inactive). With `CCOC(=O)CSc1nc2ccccc2c(=O)n1C` the inhibition was -9.5% (inactive) and the cell count was 636. In the case of `CC(O)Cn1ccccc1=N` (stereo unspecified), the inhibition was -2% (inactive) and the cell count was 352. For `CC1CN(C2CCN(S(=O)(=O)Cc3ccccc3)CC2)CC(C)O1` (stereo unspecified), the cell count was 355 and the inhibition was -15.2% (inactive). With `CN1CCN(c2ncnc3c2[nH]c2ccc(F)cc23)CC1` the inhibition was -15.6% (inactive) and the cell count was 330. In the case of `COc1cc(-c2nn3c(C4CCCCC4)nnc3s2)cc(OC)c1OC`, the inhibition was -28.6% (inactive) and the cell count was 535. In the case of `O=C1OC(Nc2ccc(Br)cn2)c2ccccc21` (stereo unspecified), the inhibition was 2.6% (inactive) and the cell count was 388. For `Cc1nnc2n(Cc3ccccc3)c(=O)c3c4c(sc3n12)CN(Cc1ccccc1)CC4`, the cell count was 628 and the inhibition was -8.2% (inactive). For `O=C(O)C(Cc1c[nH]c2ccccc12)NS(=O)(=O)c1cccc2nsnc12` (stereo unspecified), the inhibition was -1.2% (inactive) and the cell count was 564. For `Cc1ccc(C(=O)C2=C(O)C(=O)N(c3ncccn3)C2c2ccc(Cl)cc2)o1` (stereo unspecified), the inhibition was -10.1% (inactive) and the cell count was 371. With `CC(=O)C1(C)OC(N)=C(C#N)C(c2ccccc2)C1(C#N)C#N` (stereo unspecified) the cell count was 511 and the inhibition was -7.2% (inactive). In the case of `CCCCOc1ccccc1/C=c1/sc2nc(-c3oc4ccccc4c3C)nn2c1=O`, the cell count was 431 and the inhibition was 0.7% (inactive). With `CCCOc1ccc(/C(O)=C2/C(=O)C(=O)N(CCN(C)C)C2c2ccncc2)cc1` (stereo unspecified) the inhibition was -4.1% (inactive) and the cell count was 434. For `Cc1onc(-c2ccccc2Cl)c1C(=O)N1CCN(c2nc3ccccc3s2)CC1`, the inhibition was -8.1% (inactive) and the cell count was 340. In the case of `COc1ccc2oc(=O)c(-c3nc(C)cs3)cc2c1`, the inhibition was -9.3% (inactive) and the cell count was 523. In the case of `CCOC(=O)CSc1nc(NC#N)nc(N(CC)CC)n1`, the cell count was 650 and the inhibition was -7.6% (inactive). For `CCOc1ccc(/C(O)=C2/C(=O)C(=O)N(CCN(C)C)C2c2ccccc2)cc1Cl` (stereo unspecified), the cell count was 539 and the inhibition was -10.3% (inactive). In the case of `CCCCOC(=O)Nc1ccc(S(=O)(=O)Nc2nc(C)cc(C)n2)cc1`, the cell count was 515 and the inhibition was -10.1% (inactive). In the case of `COc1ccc(C=NCCC2(O)CC(C)N(C)CC2C)cc1` (stereo unspecified), the inhibition was -16.4% (inactive) and the cell count was 340. For `Cc1ccc(C(C)C)c(OCCNc2nc3c(c(=O)n(C)c(=O)n3C)n2C)c1`, the cell count was 605 and the inhibition was -26.5% (inactive). For `CCOC(=O)CCc1c(C)c(C#N)c2nc3ccccc3n2c1-n1ccnc1C`, the cell count was 583 and the inhibition was -0.8% (inactive). For `C=CCSc1nc(C)c(CC=C)c(=O)[nH]1`, the inhibition was -4.7% (inactive) and the cell count was 482. With `CC1C[C@@]2(NC(=O)NC2=O)C(C)CN1C` (stereo partly specified) the inhibition was -6.8% (inactive) and the cell count was 510. In the case of `Cc1nnc(C)n1/N=C/c1cc(Br)cc(Br)c1O`, the cell count was 354 and the inhibition was 3.7% (inactive). For `Clc1ccc2[nH]c3c(NCCN4CCOCC4)ncnc3c2c1`, the inhibition was -25% (inactive) and the cell count was 504. In the case of `Cc1cc(C)n(CC(=O)N2c3ccccc3Sc3ccccc32)n1`, the inhibition was -0.4% (inactive) and the cell count was 563. With `Cn1c(NCC(O)c2ccccc2)nc2c1c(=O)n(Cc1ccc(Cl)c(Cl)c1)c(=O)n2C` (stereo unspecified) the cell count was 669 and the inhibition was -6.1% (inactive). With `COc1ccccc1-c1nn2c(-c3ccco3)nnc2s1` the cell count was 544 and the inhibition was -2.9% (inactive). In the case of `CCCCNC(=O)c1c(N)n(/N=C/c2cccnc2)c2nc3ccccc3nc12`, the cell count was 474 and the inhibition was 4.9% (inactive). With `CCOc1ccc(C2C(C(=O)c3ccc(C)o3)=C(O)C(=O)N2CCCN(CC)CC)cc1` (stereo unspecified) the inhibition was -20.5% (inactive) and the cell count was 518.

Assay: inhibitors of E-selectin induction by TNFa, primary screen, imaging, HUVEC, immunofluorescence, MLSMR starter and 10KST1 sets (AID 487);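 for inhibition: signal is fraction of cell area covered by stained E-selectin grains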;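 for nuclei count: 100% = median nuclei count of all wells on the same plate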
Settings: HUVEC TNFalpha-induced E-selectin immunofluorescence imaging, at 2 µM; inhibition: stronger effect = higher value; nuclei count: measured here: cell number, toxicity
In the case of `O=C(c1ccc(=O)oc1)N1CCN(c2ccc(F)cc2)CC1`, the inhibition was -1.9% (inactive) and the nuclei count was 95.2%. With `CC(C)(C)C1=Nn2c(nnc2-c2ccco2)SC1` the inhibition was -70.4% (inactive) and the nuclei count was 165%. With `COc1cc(OC)cc(C(=O)N2CCC(N3CCCCCC3)CC2)c1` the nuclei count was 132% and the inhibition was -111% (inactive). In the case of `COc1cc(=O)n2c(-c3ccccc3)csc2n1`, the inhibition was -58.9% (inactive) and the nuclei count was 153%. In the case of `COc1ccccc1OCC(=O)Nc1ccc(S(=O)(=O)Nc2cc(C)nc(C)n2)cc1`, the inhibition was 3% (inactive) and the nuclei count was 159%. In the case of `COCCCNC(=O)c1c(N)n(/N=C/c2cccs2)c2nc3ccccc3nc12`, the nuclei count was 125% and the inhibition was 4.6% (inactive). In the case of `CCOC(=O)CNS(=O)(=O)c1cc(-c2nn(C)c(=O)c3ccccc23)ccc1C`, the inhibition was 45.7% (inactive) and the nuclei count was 144%. For `N#CC1=C(SCc2ccccc2)NC2=C(C(=O)CCC2)C1c1ccc2c(c1)OCO2` (stereo unspecified), the inhibition was -54.8% (inactive) and the nuclei count was 138%. With `CCOC(=O)c1[nH]c2cc3c(cc2c1NC(=O)CN1CCc2ccccc2C1)OCO3` the nuclei count was 104% and the inhibition was -11.1% (inactive). With `CCOC(=O)c1ccc(NC(=O)CCC(CC)C(=O)O)cc1` (stereo unspecified) the inhibition was -228% (inactive) and the nuclei count was 167%. With `CCOC(=O)CSc1nc2ccccc2c(=O)n1C` the inhibition was -24.4% (inactive) and the nuclei count was 170%. For `CC(O)Cn1ccccc1=N` (stereo unspecified), the nuclei count was 105% and the inhibition was -146% (inactive). In the case of `CC1CN(C2CCN(S(=O)(=O)Cc3ccccc3)CC2)CC(C)O1` (stereo unspecified), the nuclei count was 179% and the inhibition was -254% (inactive). For `CN1CCN(c2ncnc3c2[nH]c2ccc(F)cc23)CC1`, the nuclei count was 64.2% and the inhibition was -17.5% (inactive). In the case of `COc1cc(-c2nn3c(C4CCCCC4)nnc3s2)cc(OC)c1OC`, the inhibition was -115% (inactive) and the nuclei count was 167%. In the case of `O=C1OC(Nc2ccc(Br)cn2)c2ccccc21` (stereo unspecified), the nuclei count was 94.3% and the inhibition was 47.2% (inactive). With `Cc1nnc2n(Cc3ccccc3)c(=O)c3c4c(sc3n12)CN(Cc1ccccc1)CC4` the inhibition was 29.2% (inactive) and the nuclei count was 167%. With `O=C(O)C(Cc1c[nH]c2ccccc12)NS(=O)(=O)c1cccc2nsnc12` (stereo unspecified) the inhibition was -96.3% (inactive) and the nuclei count was 160%. In the case of `Cc1ccc(C(=O)C2=C(O)C(=O)N(c3ncccn3)C2c2ccc(Cl)cc2)o1` (stereo unspecified), the nuclei count was 94.4% and the inhibition was 14.5% (inactive). In the case of `CC(=O)C1(C)OC(N)=C(C#N)C(c2ccccc2)C1(C#N)C#N` (stereo unspecified), the nuclei count was 155% and the inhibition was -76.9% (inactive). With `CCCCOc1ccccc1/C=c1/sc2nc(-c3oc4ccccc4c3C)nn2c1=O` the inhibition was -36.7% (inactive) and the nuclei count was 128%. In the case of `CCCOc1ccc(/C(O)=C2/C(=O)C(=O)N(CCN(C)C)C2c2ccncc2)cc1` (stereo unspecified), the nuclei count was 154% and the inhibition was -139% (inactive). With `Cc1onc(-c2ccccc2Cl)c1C(=O)N1CCN(c2nc3ccccc3s2)CC1` the inhibition was -48.8% (inactive) and the nuclei count was 168%. In the case of `COc1ccc2oc(=O)c(-c3nc(C)cs3)cc2c1`, the inhibition was -79.5% (inactive) and the nuclei count was 135%. For `CCOC(=O)CSc1nc(NC#N)nc(N(CC)CC)n1`, the inhibition was -42.9% (inactive) and the nuclei count was 165%. For `CCOc1ccc(/C(O)=C2/C(=O)C(=O)N(CCN(C)C)C2c2ccccc2)cc1Cl` (stereo unspecified), the inhibition was -64% (inactive) and the nuclei count was 156%. For `CCCCOC(=O)Nc1ccc(S(=O)(=O)Nc2nc(C)cc(C)n2)cc1`, the nuclei count was 128% and the inhibition was -17.4% (inactive). In the case of `COc1ccc(C=NCCC2(O)CC(C)N(C)CC2C)cc1` (stereo unspecified), the inhibition was -85.1% (inactive) and the nuclei count was 131%. In the case of `Cc1ccc(C(C)C)c(OCCNc2nc3c(c(=O)n(C)c(=O)n3C)n2C)c1`, the nuclei count was 165% and the inhibition was -61.7% (inactive). In the case of `CCOC(=O)CCc1c(C)c(C#N)c2nc3ccccc3n2c1-n1ccnc1C`, the inhibition was -125% (inactive) and the nuclei count was 138%. In the case of `C=CCSc1nc(C)c(CC=C)c(=O)[nH]1`, the inhibition was -71.1% (inactive) and the nuclei count was 87.6%. For `CC1C[C@@]2(NC(=O)NC2=O)C(C)CN1C` (stereo partly specified), the nuclei count was 118% and the inhibition was -91.9% (inactive). For `Cc1nnc(C)n1/N=C/c1cc(Br)cc(Br)c1O`, the nuclei count was 156% and the inhibition was -46.9% (inactive). For `Clc1ccc2[nH]c3c(NCCN4CCOCC4)ncnc3c2c1`, the nuclei count was 154% and the inhibition was -70% (inactive). For `Cc1cc(C)n(CC(=O)N2c3ccccc3Sc3ccccc32)n1`, the inhibition was -139% (inactive) and the nuclei count was 139%. In the case of `Cn1c(NCC(O)c2ccccc2)nc2c1c(=O)n(Cc1ccc(Cl)c(Cl)c1)c(=O)n2C` (stereo unspecified), the nuclei count was 162% and the inhibition was -18.3% (inactive). In the case of `COc1ccccc1-c1nn2c(-c3ccco3)nnc2s1`, the nuclei count was 162% and the inhibition was -39.4% (inactive). In the case of `CCCCNC(=O)c1c(N)n(/N=C/c2cccnc2)c2nc3ccccc3nc12`, the inhibition was -130% (inactive) and the nuclei count was 139%. In the case of `CCOc1ccc(C2C(C(=O)c3ccc(C)o3)=C(O)C(=O)N2CCCN(CC)CC)cc1` (stereo unspecified), the inhibition was -72.6% (inactive) and the nuclei count was 151%.
